From ChEMBL document CHEMBL3988442, “University of Dundee, Small-Polar-MMV Screening Library” (2021) come the findings set out here.

For some of these results: Measured potencies and affinities stand elsewhere.

Design in all cases: scale not given: direction of the effect not stated beside the values
In assay [1] the target is Protein translocase subunit SecA (Escherichia coli (strain K12)) (UniProt P10408). Nature of the assay: Assay to Identify E. coli SecA ATPase Inhibitors. The settings on record: 30 µM. In kind it is functional.
The target of assay [2] is T1, Ubiquitin-activating enzyme e1, putative (Leishmania donovani (strain BPK282A1)) (UniProt E9BSI1).
T1 sequence (whole entry): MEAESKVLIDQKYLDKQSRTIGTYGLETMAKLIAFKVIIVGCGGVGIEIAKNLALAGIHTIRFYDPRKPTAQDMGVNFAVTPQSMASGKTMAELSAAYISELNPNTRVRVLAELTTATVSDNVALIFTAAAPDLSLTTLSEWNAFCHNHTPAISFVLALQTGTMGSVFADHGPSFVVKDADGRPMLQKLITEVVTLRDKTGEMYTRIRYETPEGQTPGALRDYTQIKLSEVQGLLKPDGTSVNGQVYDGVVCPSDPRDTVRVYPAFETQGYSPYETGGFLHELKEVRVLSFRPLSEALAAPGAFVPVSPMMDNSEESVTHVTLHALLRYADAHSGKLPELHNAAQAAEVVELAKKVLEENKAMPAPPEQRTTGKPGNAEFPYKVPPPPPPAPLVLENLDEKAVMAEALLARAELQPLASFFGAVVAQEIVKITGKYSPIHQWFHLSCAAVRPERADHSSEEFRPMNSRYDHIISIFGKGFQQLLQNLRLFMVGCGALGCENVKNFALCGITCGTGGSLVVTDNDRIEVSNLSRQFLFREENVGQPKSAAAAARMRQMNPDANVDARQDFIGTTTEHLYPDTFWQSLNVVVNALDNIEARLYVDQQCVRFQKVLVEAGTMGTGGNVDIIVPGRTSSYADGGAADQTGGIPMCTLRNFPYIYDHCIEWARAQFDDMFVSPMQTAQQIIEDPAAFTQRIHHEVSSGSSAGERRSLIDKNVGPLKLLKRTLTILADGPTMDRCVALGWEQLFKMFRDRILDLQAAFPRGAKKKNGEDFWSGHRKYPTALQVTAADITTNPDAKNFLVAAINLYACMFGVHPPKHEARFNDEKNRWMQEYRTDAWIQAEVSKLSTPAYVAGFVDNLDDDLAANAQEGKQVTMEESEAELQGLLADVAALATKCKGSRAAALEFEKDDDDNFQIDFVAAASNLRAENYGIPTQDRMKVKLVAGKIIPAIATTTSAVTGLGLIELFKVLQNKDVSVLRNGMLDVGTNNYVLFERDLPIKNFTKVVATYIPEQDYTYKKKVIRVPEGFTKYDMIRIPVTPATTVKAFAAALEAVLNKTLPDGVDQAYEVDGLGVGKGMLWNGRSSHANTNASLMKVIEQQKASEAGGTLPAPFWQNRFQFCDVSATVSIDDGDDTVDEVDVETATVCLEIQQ
Nature of the assay: Leishmania donovani Ubiquitin Activating Enzyme (LdE1). In kind it is functional. The settings on record: 30 µM.

In assay [3] the target is AMP-activated protein kinase, AMPK (Homo sapiens) (UniProt P54646+O43741+P54619+Q9UGJ0+Q9Y478+Q13131+Q9UGI9). Nature of the assay: AMP-dependent Kinase enzyme assay. An in vitro enzyme assay that detects ADP turnover that is directly proportional to AMPK activity. This uses naive AMPK that is activated during the assay with MK-8722. It is filed as functional. The settings on record: 30 µM.

In assay [4] the target is Sialic acid-binding Ig-like lectin 9 (Homo sapiens) (UniProt Q9Y336). Nature of the assay: Hs-Siglec9 ALPHAscreen SOP 20170721. The settings on record: 10 µM. Background: Bead proximity is the source of the signal in Alpha formats.
The subject of assay [5] is Trypanosoma cruzi. Description: Trypanosoma cruzi phosphomannomutase and mannose-1-phosphate guanylyltransferase assay. The settings on record: 10 µM. It is filed as functional.
The target in assay [6] is T2, Arginase-2, mitochondrial (Homo sapiens) (UniProt P78540).
T2 sequence (whole entry): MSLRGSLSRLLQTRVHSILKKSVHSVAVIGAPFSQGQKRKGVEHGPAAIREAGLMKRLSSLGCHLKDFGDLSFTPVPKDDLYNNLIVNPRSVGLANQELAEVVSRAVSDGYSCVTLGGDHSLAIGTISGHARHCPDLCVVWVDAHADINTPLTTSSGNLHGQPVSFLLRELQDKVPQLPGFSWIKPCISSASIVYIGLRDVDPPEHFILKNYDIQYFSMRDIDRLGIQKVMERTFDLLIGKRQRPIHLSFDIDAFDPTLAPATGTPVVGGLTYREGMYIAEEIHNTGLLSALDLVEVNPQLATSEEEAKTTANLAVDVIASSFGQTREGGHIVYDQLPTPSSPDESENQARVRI
Nature of the assay: in vitro enzyme assay to detect the production of urea directly proportional to the activity of Arginase II. Further: in the data most compounds retested in dose-response had high values. It is filed as functional. The settings on record: 33.3 µM.

Assay [7] has as its target T3, Proteasome subunit beta (Trypanosoma cruzi) (UniProt O96673).
T3 sequence (whole entry): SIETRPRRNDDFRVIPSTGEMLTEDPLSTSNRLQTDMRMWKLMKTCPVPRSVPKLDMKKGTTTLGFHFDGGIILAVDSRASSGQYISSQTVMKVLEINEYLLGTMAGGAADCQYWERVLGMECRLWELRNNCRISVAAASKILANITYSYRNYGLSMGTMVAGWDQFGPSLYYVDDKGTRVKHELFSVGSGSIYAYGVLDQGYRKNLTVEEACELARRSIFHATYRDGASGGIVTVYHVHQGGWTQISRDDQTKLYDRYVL
Description: Trypanosoma cruzi proteasome chymotrypsin-like activity (TcProtChymo) assay. Further: in the data most compounds retested in dose-response had high values. It is filed as functional. The settings on record: 9.37 µM.

For assay [8], the species on record is Homo sapiens. Description: To identify inhibition of the IFN signalling (Jak-Stat) pathway via expression of an eGFP reporter gene under the control of an IFN-stimulated response element (ISRE) containing MxA promoter. In kind it is functional. The settings on record: 30 µM.
In assay [9] the target is T4, Tyrosyl-tRNA synthetase, putative (Trypanosoma cruzi (strain CL Brener)) (UniProt Q4DSP6).
T4 sequence (whole entry): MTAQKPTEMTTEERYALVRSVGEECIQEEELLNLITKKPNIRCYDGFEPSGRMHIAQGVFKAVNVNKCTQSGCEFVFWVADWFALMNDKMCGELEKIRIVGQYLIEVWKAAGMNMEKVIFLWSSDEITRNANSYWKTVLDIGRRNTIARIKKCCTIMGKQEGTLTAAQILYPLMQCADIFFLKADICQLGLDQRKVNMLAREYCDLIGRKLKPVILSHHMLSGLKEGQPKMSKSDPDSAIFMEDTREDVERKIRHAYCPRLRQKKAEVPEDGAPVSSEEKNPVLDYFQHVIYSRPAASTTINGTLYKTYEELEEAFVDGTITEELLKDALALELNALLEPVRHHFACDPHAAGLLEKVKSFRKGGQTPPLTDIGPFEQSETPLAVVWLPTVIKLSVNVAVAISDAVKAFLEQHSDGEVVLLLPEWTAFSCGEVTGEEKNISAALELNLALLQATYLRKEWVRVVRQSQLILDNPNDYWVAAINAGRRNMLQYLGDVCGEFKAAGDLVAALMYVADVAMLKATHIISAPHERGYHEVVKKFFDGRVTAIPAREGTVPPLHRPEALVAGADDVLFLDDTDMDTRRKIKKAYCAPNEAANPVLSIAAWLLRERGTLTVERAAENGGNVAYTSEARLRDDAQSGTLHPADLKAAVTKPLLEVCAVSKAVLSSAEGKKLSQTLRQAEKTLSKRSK
Description: Trypanosoma cruzi tyrosyl tRNA synthetase (TcYRS) _High Tyrosine SOP. Further: in the data most compounds retested in dose-response had high values. The settings on record: 30 µM. In kind it is functional.

Assay [10] addresses T4, Tyrosyl-tRNA synthetase, putative (Trypanosoma cruzi (strain CL Brener)). Nature of the assay: Trypanosoma cruzi tyrosyl tRNA synthetase (TcYRS) SOP. In kind it is functional. The settings on record: 30 µM.
The target of assay [11] is Chromo domain-containing protein 1 (Saccharomyces cerevisiae (strain ATCC 204508 / S288c) (Baker's yeast)) (UniProt P32657). Nature of the assay: ScCHD-1 Enzyme Inhibition Assay. Further: in the data most compounds retested in dose-response had high values. The settings on record: 30 µM. It is filed as functional.
Sequence of Chromo domain-containing protein 1 (Saccharomyces cerevisiae (strain ATCC 204508 / S288c) (Baker's yeast)) (P32657 whole entry, the tested form may be a part): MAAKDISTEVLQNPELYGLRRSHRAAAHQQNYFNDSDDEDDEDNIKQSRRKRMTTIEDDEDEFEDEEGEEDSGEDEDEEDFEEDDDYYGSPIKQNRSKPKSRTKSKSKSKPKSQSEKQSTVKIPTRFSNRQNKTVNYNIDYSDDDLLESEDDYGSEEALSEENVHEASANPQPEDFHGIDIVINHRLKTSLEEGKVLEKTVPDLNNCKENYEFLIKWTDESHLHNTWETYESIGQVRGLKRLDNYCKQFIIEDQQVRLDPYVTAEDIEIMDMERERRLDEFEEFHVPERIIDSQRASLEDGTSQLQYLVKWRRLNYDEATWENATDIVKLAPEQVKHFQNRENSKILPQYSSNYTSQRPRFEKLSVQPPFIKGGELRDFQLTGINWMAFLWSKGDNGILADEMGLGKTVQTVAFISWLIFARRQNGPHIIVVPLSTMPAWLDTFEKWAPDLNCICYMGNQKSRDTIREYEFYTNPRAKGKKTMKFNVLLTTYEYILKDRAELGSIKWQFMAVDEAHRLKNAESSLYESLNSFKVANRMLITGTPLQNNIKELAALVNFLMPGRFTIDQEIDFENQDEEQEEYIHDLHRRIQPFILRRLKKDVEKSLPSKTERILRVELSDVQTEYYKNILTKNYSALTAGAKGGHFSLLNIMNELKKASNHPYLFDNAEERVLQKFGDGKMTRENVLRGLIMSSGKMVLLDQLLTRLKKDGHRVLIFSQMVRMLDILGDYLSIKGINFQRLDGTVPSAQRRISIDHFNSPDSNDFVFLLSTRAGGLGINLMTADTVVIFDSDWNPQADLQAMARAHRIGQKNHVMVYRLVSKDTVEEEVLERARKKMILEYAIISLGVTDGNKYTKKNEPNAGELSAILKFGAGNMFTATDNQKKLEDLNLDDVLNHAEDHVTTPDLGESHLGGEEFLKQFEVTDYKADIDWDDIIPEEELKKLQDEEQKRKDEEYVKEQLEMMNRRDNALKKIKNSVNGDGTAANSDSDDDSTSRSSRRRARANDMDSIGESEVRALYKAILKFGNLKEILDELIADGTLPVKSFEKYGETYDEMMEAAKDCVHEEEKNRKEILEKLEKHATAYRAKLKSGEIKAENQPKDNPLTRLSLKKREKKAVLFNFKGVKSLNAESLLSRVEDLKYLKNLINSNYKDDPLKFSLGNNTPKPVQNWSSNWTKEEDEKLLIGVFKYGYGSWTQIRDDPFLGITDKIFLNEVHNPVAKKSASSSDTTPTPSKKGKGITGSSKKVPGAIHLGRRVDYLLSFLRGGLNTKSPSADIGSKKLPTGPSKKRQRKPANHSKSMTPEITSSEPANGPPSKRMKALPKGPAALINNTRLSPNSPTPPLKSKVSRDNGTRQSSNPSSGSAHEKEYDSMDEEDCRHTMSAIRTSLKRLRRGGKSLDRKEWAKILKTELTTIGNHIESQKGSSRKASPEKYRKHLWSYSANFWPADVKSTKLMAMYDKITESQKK

Sequence of Protein translocase subunit SecA (Escherichia coli (strain K12)) (P10408 whole entry): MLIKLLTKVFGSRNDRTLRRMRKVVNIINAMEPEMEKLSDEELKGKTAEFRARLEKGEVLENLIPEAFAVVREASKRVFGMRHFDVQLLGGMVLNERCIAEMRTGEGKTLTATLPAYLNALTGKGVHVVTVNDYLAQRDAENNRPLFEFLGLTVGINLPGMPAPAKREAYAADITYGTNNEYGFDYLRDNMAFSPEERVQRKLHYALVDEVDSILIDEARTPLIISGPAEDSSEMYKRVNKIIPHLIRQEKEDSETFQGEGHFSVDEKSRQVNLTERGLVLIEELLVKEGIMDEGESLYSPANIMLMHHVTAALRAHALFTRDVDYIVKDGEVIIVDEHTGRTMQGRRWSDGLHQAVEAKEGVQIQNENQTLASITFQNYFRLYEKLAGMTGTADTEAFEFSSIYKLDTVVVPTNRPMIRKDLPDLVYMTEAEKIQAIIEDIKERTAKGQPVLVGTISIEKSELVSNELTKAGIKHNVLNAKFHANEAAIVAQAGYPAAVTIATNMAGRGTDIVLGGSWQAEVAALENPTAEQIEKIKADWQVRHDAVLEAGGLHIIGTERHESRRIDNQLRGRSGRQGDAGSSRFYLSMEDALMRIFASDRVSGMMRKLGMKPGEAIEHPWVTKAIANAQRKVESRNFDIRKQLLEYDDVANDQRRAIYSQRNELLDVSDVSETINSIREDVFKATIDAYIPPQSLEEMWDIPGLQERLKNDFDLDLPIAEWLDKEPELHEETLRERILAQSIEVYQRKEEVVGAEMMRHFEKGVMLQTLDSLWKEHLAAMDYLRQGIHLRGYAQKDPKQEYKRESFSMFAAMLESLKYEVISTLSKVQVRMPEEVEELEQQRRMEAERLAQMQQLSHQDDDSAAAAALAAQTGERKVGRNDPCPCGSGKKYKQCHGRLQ
Sequence of Sialic acid-binding Ig-like lectin 9 (Homo sapiens) (Q9Y336 whole entry): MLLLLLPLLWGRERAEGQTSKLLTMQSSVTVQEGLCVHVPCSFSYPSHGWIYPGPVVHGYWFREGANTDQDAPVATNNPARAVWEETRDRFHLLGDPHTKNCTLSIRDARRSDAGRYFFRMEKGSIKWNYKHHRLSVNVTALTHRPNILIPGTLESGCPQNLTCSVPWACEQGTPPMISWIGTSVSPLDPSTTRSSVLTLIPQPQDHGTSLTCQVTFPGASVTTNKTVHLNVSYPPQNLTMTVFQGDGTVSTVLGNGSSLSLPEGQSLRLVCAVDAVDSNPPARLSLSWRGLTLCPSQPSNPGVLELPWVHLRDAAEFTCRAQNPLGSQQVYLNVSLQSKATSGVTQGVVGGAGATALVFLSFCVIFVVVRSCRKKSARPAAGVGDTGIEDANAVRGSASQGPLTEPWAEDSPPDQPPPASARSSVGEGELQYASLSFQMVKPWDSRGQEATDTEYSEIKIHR

As to `CCC(O)CN1CCN(C(=O)c2cccn2Cc2ccccc2)CC1` (stereo unspecified), the Percent Effect in assay [1] is -7.42%; in [2] it was 10.1%; in [3] it was -1.72%; in assay [4], 3.91%; in [5], -5.95%; in assay [6], -0.38%. The Percent Effect is -3.69% in assay [7]; 20.8% in assay [8]; 0.493% in assay [9]; 11.4% in [10]; -3.89% in assay [11].

For `Cc1cc(C)n(CC2CCCN2CCCS(=O)(=O)N(C)C)n1` (stereo unspecified), the Percent Effect is -1.98% in assay [1]; 16.2% in [2]; -6.22% in [3]; 14% in assay [4]; 5.99% in [5]; 11.9% in assay [6]. Also, the Percent Effect in [7] is 13.6%; in [8], 8.21%; in assay [9] it was 4.76%; in assay [10] it was 19.5%; in assay [11], -4.54%.

Take `COc1c(C2CCCN2C(=O)Cc2c(C)noc2C)c(C)nn1C` (stereo unspecified): the Percent Effect in assay [1] is -4.91%; in assay [2] it was 15.2%; in assay [3], -0.162%; in [4], 8.65%; in assay [5], 0.661%; in assay [6], 0.38%. Further, the Percent Effect in [7] is 0.0819%; in [8], -12.4%; in [9] it was 7.39%; in assay [10] it was 16.5%; in assay [11], -6.93%.

For the compound `Cc1ccc(N2CCN(C(=O)COc3ccccc3)CC2)nn1`, the Percent Effect in [1] was -2.94%; in assay [2] it was 8.22%; in assay [3], 6.52%; in [4], -4.33%; in assay [5], -3.92%; in assay [6], -0.909%. For the same compound, the Percent Effect was 10.8% in assay [7]; 13.2% in [8]; 5.38% in [9]; 17.5% in assay [10]; -6.41% in assay [11].

Turning to `CCC(C)NC(=O)c1ccccc1-n1cnnn1` (stereo unspecified), the Percent Effect is -6.55% in assay [1]; 5.33% in [2]; 0.166% in [3]; 2.83% in assay [4]; -0.292% in assay [5]; 5.21% in [6]. The Percent Effect was 12.2% in [7]; 3.8% in assay [8]; 9.29% in assay [9]; 16.1% in assay [10]; -6.11% in assay [11].

As to `CC(C)C(=O)N1CCCC(c2ncncc2-c2ccncc2)C1` (stereo unspecified), the Percent Effect in assay [1] was -0.489%; in [2], 10.7%; in assay [3], 4.63%; in [4], -4.06%; in assay [5], 5.91%; in assay [6] it was -4.89%. The Percent Effect in [7] is 6.61%; in assay [8], -4.43%; in assay [9] it was 1.06%; in assay [10], 8.97%; in assay [11], -4.02%.

In the case of `O=C(c1cc(COc2ccc3c(c2)OCO3)[nH]n1)N1CCOCC1`, the Percent Effect in assay [1] was -8.28%; in assay [2], -2.74%; in assay [3], 9.08%; in [4], -1.9%; in [5], -4.37%; in assay [6] it was 0.798%. Moreover, the Percent Effect in [7] was 7.45%; in assay [8], 6.61%; in assay [9], -3.12%; in assay [10] it was -3.7%; in assay [11], -5.41%.

Turning to `Cc1ccn2cc(C(=O)N3CCCC3c3c(C)nn(C)c3C)nc2c1` (stereo unspecified), the Percent Effect in assay [1] is -7.15%; in [2] it was 8.86%; in [3] it was 7.77%; in assay [4], -1.49%; in assay [5], -3.79%; in assay [6], 1.5%. The Percent Effect in [7] is 9.09%; in [8], 4.07%; in [9] it was 5.21%; in assay [10], 0%; in assay [11], -3.05%.

As to `CCc1nc(C2CCCN(C(=O)c3ccc4c(c3)nnn4C)C2)no1` (stereo unspecified), the Percent Effect is -9.33% in [1]; 18.2% in assay [2]; -4.8% in [3]; -5.84% in [4]; 5.19% in assay [5]; -4.42% in assay [6]. In addition, the Percent Effect in [7] was 14.3%; in [8], 5.49%; in [9], -10.5%; in [10], 21.2%; in [11] it was -20.9%.

Regarding `O=C(CN1CC(n2cccn2)C1)NCCCc1ccccc1`, the Percent Effect is 0.869% in assay [1]; -13.5% in [2]; 10.2% in assay [3]; 12.8% in [4]; 6.41% in assay [5]; 1.29% in [6]. Also, the Percent Effect was -0.179% in assay [7]; -9.65% in assay [8]; 1.98% in assay [9]; 11% in assay [10]; 1.45% in assay [11].

With `CCN(CC)C(=O)CCNC(=O)Cc1nc(-c2ccco2)oc1C`, the Percent Effect was -7.31% in [1]; -2.67% in assay [2]; -3.57% in assay [3]; -1.71% in assay [4]; -5.75% in assay [5]; -0.521% in assay [6]. The Percent Effect is 17.3% in assay [7]; -3.68% in [8]; -1.64% in [9]; 3.7% in assay [10]; -7.39% in assay [11].
